The values below come from PubChem BioAssay (Tox21).

Results filed as inconclusive are left out. Where a call stands in place of a potency, no number is given. The source made the active and inactive calls. The call rests on the fitted dose curve.
Potency means the concentration at half of the fitted maximal effect.

A short description of this test: p53 small molecule agonists, cell-based qHTS assay with human liver microsomes: qHTS cell viability counter screen (AID 1963579). Further: nearly all actives have a fitted effect of over 45% in size. Conditions: p53RE-bla HCT-116 viability, ATP luminescence, 16 h, HLM; series mostly up to 66 µM. An excerpt:
National Center for Advancing Translational Sciences [NCATS]
Division of Preclinical Innovation [DPI]
U.S. Environmental Protection Agency [EPA]
National Institutes of Environmental Health Sciences [NIEHS]
National Toxicology Program [NTP]
U.S. Food and Drug Administration [FDA]
p53, a tumor suppressor protein, is activated following cellular insult, including DNA damage and other cellular stresses. The activation of p53 regulates cell fate by inducing DNA repair, cell cycle arrest, apoptosis, or cellular senescence. The activation of p53, therefore, is a good indicator of DNA damage and other cellular stresses. […] The activation of the reporter gene under culture conditions can be detected by fluorescence intensity. This cell line was used to screen the Tox21 10K compound library in the condition of presence of human liver microsomes and to identify agonists that activate the p53 signaling pathway after in vitro metabolic activation (Ooka et al., Archive of Toxicology 96:1975-1987, 2022).
Tox21 Assay Protocol Summary:
The p53RE-bla cells were dispensed at 4,000cells/3ul/well in 1536-well black-clear bottom plates. After the assay plates were incubated at 37 C, 5% CO2 incubator for 5 hours, 23 nL of compounds dissolved in DMSO, positive controls or DMSO only was transferred to the assay plate. Following compound addition, 3 uL of human liver microsomes (XenoTech, Kansas City, KS) at final concentration of 0.5 mg/mL and 1uL of B-Nicotinamide adenine dinucleotide 2'-phosphate (NADPH) at final concentration of 0.5 mg/mL were transferred to the assay plate. The plates were incubated at 37 C for 16 hours. 1 uL of LiveBLAzer detection mixture was added to each well and the plates were incubated at room temperature in the dark for 2 h. Fluorescence intensity at 460 and 530 nm emission and 405 nm excitation were measured by an Envision plate reader. For cell viability readout that measures cytotoxicity, 4 ul/well of CellTiter-Glo reagent was added into the assay plates using a Flying Reagent Dispenser. After 30 min incubation at room temperature, the luminescence intensity in the plates was measured using a ViewLux plate reader.
Consider `CNC(=O)Oc1cccc(C(C)C)c1`, for which the Potency result was “inactive”.

Consider `c1cncc([C@@H]2CCCCN2)c1`, for which the Potency entry was “inactive”.

`ClC(Cl)(Cl)Cl`: the Potency result is “inactive”.

As to `CC(C)(C)c1cc(O)ccc1O`, the Potency entry was “inactive”.

In the case of `CCC(C)(C)c1cc(-n2nc3ccccc3n2)c(O)c(C(C)(C)CC)c1`, the Potency result is “inactive”.

For the molecule `Fc1cccc(Cl)c1CCl`, the Potency result was “inactive”.

Consider `CC1=C(C(=O)O)N2C(=O)[C@@H](N)[C@H]2SC1`, for which the activity change, negative = cytotoxicity is 0.455% [at 13.5 µM] (inactive).

As for `Oc1c(Br)c(Br)c(Br)c(Br)c1Br`, the Potency is 23.1 µM (active).

As to `COP(=O)(OC)Oc1ccc([N+](=O)[O-])cc1`, the Potency entry was “inactive”.

Regarding `CC(Cl)C(C)Cl` (stereo not given), the Potency entry was “inactive”.

Regarding `CN[C@@H](C)[C@H](O)c1ccccc1`, the Potency entry was “inactive”.

With `CCC1COC(Cn2cncn2)(c2ccc(Cl)cc2Cl)O1` (stereo not given), the Potency entry was “inactive”.

For the molecule `CCCCc1ccc(O)cc1`, the Potency result was “inactive”.

Turning to `Cc1ccc(S(=O)(=O)N[C@@H](CCCCN)C(=O)CCl)cc1`, the Potency entry was “inactive”.

On to `O=[N+]([O-])C(Br)(CO)CO`, for which the Potency result is “inactive”.

In the case of `CCCN1CCC[C@@H]2Cc3nc(N)ncc3C[C@H]21`, the Potency result was “inactive”.

With `Cc1ncc(C[n+]2csc(CCO)c2C)c(N)n1`, the Potency result was “inactive”.

For `N#CSCc1ccccc1`, the Potency entry is “inactive”.

In the case of `O=[N+]([O-])c1c(Cl)c(Cl)cc(Cl)c1Cl`, the Potency entry was “inactive”.

With `CCOC(=O)C1(c2ccccc2)CCN(CCc2ccc(N)cc2)CC1`, the Potency entry is “inactive”.

Turning to `Cc1ccccc1`, the Potency entry is “inactive”.

`CCOC(=O)COc1cc(-c2nn(C)c(OC(F)F)c2Cl)c(F)cc1Cl`: the Potency entry was “inactive”.

Consider `CCCCCl`, for which the Potency result is “inactive”.

`Cl/C=C\Cl`: the Potency entry was “inactive”.

On to `CON(C)C(=O)Nc1ccc(Br)cc1`, for which the Potency result was “inactive”.

On to `CC(=O)[O-].CC(=O)[O-].[Hg+2]`, for which the Potency is 3.63 µM (active).

For `C[N+](C)(C)CCOC(=O)C(O)(c1ccccc1)c1ccccc1`, the Potency entry is “inactive”.

As to `COC(=O)N(C(=O)N1COC2(C(=O)OC)Cc3cc(Cl)ccc3C2=N1)c1ccc(OC(F)(F)F)cc1` (stereo not given), the Potency entry was “inactive”.

Turning to `CS(=O)(=O)c1ccc(C(=O)C2C(=O)CCCC2=O)c([N+](=O)[O-])c1`, the Potency entry is “inactive”.

Turning to `CCOP(=S)(OCC)Oc1cc(-c2ccccc2)on1`, the Potency result is “inactive”.

For `O=C(N[C@H]1CN2CCC1CC2)c1cc2ccoc2cn1`, the Potency result was “inactive”.

In the case of `CC(Oc1cccc(Cl)c1)C(=O)O` (stereo not given), the Potency result is “inactive”.

`CCOP(=O)(OCC)Oc1nc(Cl)c(Cl)cc1Cl`: the Potency result is “inactive”.

Consider `CCCCN(CCCC)C(=S)[S-].CCCCN(CCCC)C(=S)[S-].[Ni+2]`, for which the Potency entry was “inactive”.

Consider `Clc1ccc(-c2ccccc2)cc1`, for which the Potency entry is “inactive”.

For `CC1(C)CC/C(=C/c2ccc(Cl)cc2)C1(O)Cn1cncn1` (stereo not given), the Potency result was “inactive”.

Turning to `[Cl][Sn]([Cl])([Cl])[Cl]`, the Potency entry was “inactive”.

In the case of `CCN(C(C)=O)c1cccc(-c2ccnc3c(C#N)cnn23)c1`, the Potency entry was “inactive”.

Regarding `CO/N=C(/C1=NOCCO1)c1ccccc1Oc1ncnc(Oc2ccccc2Cl)c1F`, the Potency entry is “inactive”.

Consider `N#Cc1sc2c(=O)c3ccccc3c(=O)c=2sc1C#N`, for which the Potency was 5.13 µM (active).
